Inconclusive results are not listed. A call without a number means that no potency is given here. Active and inactive are the calls of the source. Calls come from the whole dose curve; as a rule, active = well fitted curve in the direction sought with a large enough effect in the repeat runs; inconclusive = weak or mixed curves; inactive = no such curve, though single readings can be large; an effect the other way counts as inactive or inconclusive.

One assay in a line: qHTS assay to identify small molecule antagonists of the estrogen related receptor (ERR) signaling pathway - cell viability counter screen (AID 1224818).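 Note: viability measured after 17.5 h of compound exposure.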 The following applies: ERR reporter cell line viability counter screen; series mostly up to 46.1 µM. The procedure, abridged: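 ERR cells, 2,000/well; 6 h settle at 37 C/5% CO2; compound pin transfer (DMSO); 17.5 h at 37 C; CellTiter-Fluor, 30 min, fluorescence read.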
As for `c1ccc2c(c1)CCC[C@H]2Nc1nc2ccccc2[nH]1`, the Potency result is “inactive”.
With `CN1Cc2sccc2C(c2ccc(O)c(O)c2)C1` (stereo not given), the Potency entry is “inactive”.
Same read-out and setting: the value for `Clc1ccc(N2CCN(Cc3c[nH]c4ncccc34)CC2)cc1` was “inactive”; that for `N#C/C(=C\c1ccc(O)c(O)c1)C(=O)c1ccc(O)c(O)c1` was “inactive”.
Take `CC1CN(S(=O)(=O)c2cccc3cnccc23)CCN1` (stereo not given): the Potency entry is “inactive”.
Same read-out and setting: the value for `CC(C)COC(=O)OCN1C(=O)CN(CCN2CC(=O)N(COC(=O)OCC(C)C)C(=O)C2)CC1=O` was “inactive”; that for `O=C1OC(=O)C2C3CCC(O3)C12` (stereo not given) was “inactive”.
Still for that read-out and setting: the value for `NC(=O)C1=CN(C2OC(COP(=O)(O)OP(=O)(O)OC[C@H]3O[C@@H](n4cnc5c(N)ncnc54)[C@H](OP(=O)(O)O)C3O)C(O)C2O)C=CC1` (stereo not given in full) was “inactive”; that for `N[C@@H](Cc1ccc(O)c(O)c1)C(=O)O` was “inactive”; that for `CN1CCc2cc(NC(=O)Nc3cccnc3)ccc21` was “inactive”.
Turning to `CN(C)C(=O)[C@H](O)[C@H](Cc1ccccc1)NC(=O)c1cc2cc(Cl)ccc2[nH]1`, the Potency result was “inactive”.
In the case of `COc1cc2c(CCNC(C)=O)c[nH]c2cc1Cl`, the Potency result was “inactive”.
Same read-out and setting: the value for `Nc1nc(OCC2CCCCC2)c2[nH]cnc2n1` was “inactive”; that for `O=C(c1ccc2c(c1)OCCO2)N1CCCCC1` was “inactive”; that for `O=C1C(SCCO)=C(SCCO)C(=O)c2ccccc21` was “inactive”.
The same measure, in the same setting: the value for `COC(=O)c1c(C)[nH]c(C)c1C(=O)c1ccccc1Cc1ccccc1` was “inactive”; that for `CN[C@H](CC(=O)O)C(=O)O` was “inactive”; that for `OC1(c2ccc(Cl)cc2)CCN(Cc2c[nH]c3ccccc23)CC1` was “inactive”.
On the same count and under the same terms, next, `Cc1cc(NC(=O)Nc2ccc3c(ccn3C)c2)sn1`: “inactive”; `O=c1[nH]c2cc(C(F)(F)F)ccc2n1-c1cc(C(F)(F)F)ccc1O`: “inactive”; `O=C(O)CCC/C=C\C[C@@H]1[C@@H](/C=C/[C@H](O)C2Cc3ccccc3C2)[C@@H](F)C[C@@H]1O`: “inactive”.
As to `CN(C)CCCC1(c2ccc(F)cc2)OCc2cc(C#N)ccc21` (stereo not given), the Potency result is “inactive”.
Same read-out and setting: next, `CNc1ncnc2c1ncn2[C@@H]1O[C@H](CO)C(O)[C@H]1O` (stereo not given in full): “inactive”; `COc1ccc(NC(=O)/C=C/c2ccc(Cl)cc2)cc1`: “inactive”.
The same measure, in the same setting: the value for `COC(=O)[C@H](NC(=O)c1cc(-c2ccccc2)nc2ccccc12)c1ccccc1` was “inactive”.
Still for that read-out and setting: next, `C[C@](Cc1ccc(O)c(O)c1)(NN)C(=O)O`: “inactive”.
As for `O=C(c1cc(O)c(O)c([N+](=O)[O-])c1)c1ccccc1F`, the Potency result is “inactive”.
On the same count and under the same terms, next, `Fc1ccc2[nH]c(CN3CCN(c4ccccn4)CC3)cc2c1`: “inactive”.
On the same count and under the same terms, the value for `CO/N=C(\C(=O)N[C@@H]1C(=O)N2C(C(=O)O)=C(COC(C)=O)CS[C@H]12)c1csc(N)n1` (stereo in doubt) was “inactive”; that for `O=C(Nc1ccncc1)c1cc([N+](=O)[O-])ccc1Cl` was “inactive”; that for `CC(C)(C)[C@]1(O)CCN2C[C@H]3c4ccccc4CCc4cccc(c43)[C@@H]2C1` was “inactive”.
`NCCCCN=C(N)N`: the Potency result was “inactive”.
Regarding `COc1cc(CNC(=O)CCCCCCC(C)C)ccc1O`, the Potency entry was “inactive”.
The same measure, in the same setting: next, `COc1cc(C(O)C(=O)O)ccc1O` (stereo not given): “inactive”; `C[C@H]1CC2C3CCC4=CC(=O)C=C[C@]4(C)[C@@]3(Cl)[C@@H](O)C[C@]2(C)[C@@]1(O)C(=O)CO` (stereo not given in full): “inactive”.
Regarding `CCCCCCC(=O)OC1CC(C)(C)NC(C)(C)C1`, the Potency result was “inactive”.
On the same count and under the same terms, next, `O=C1NC(=O)/C(=C/c2ccc(-c3ccc(F)cc3O)o2)S1`: “inactive”; `O=C(O)c1cc2cc(F)ccc2[nH]1`: “inactive”.
The same measure, in the same setting: the value for `COCCOc1cc2nc[nH]c(=O)c2cc1OCCOC` was “inactive”; that for `COc1ccccc1N1CCN(CCN(C(=O)C2CCCCC2)c2ccccn2)CC1` was “inactive”.

The nature of the next assay: qHTS assay to identify small molecule antagonists of the estrogen related receptor (ERR) signaling pathway (AID 1224819; note: nearly all actives have a fitted effect of over 50% in size; note: potency is the fitted concentration of half-maximal effect). The following applies: ERR reporter cell line, luciferase inhibition; series mostly up to 46.1 µM. The procedure, abridged: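 qHTS in ERR cells, 2,000/well, 1536 format. Cpd (DMSO) added after 6 h settle, 18 h 37 C. One-Glo luminescence, 30 min RT.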
For orientation: Quantitative high-throughput screening tests each substance at several concentrations.
As to `CN1Cc2sccc2C(c2ccc(O)c(O)c2)C1` (stereo not given), the Potency result was “inactive”.
Still for that read-out and setting: the value for `CC1CN(S(=O)(=O)c2cccc3cnccc23)CCN1` (stereo not given) was “inactive”; that for `CC(C)COC(=O)OCN1C(=O)CN(CCN2CC(=O)N(COC(=O)OCC(C)C)C(=O)C2)CC1=O` was “inactive”; that for `N[C@@H](Cc1ccc(O)c(O)c1)C(=O)O` was “inactive”.
As to `CN1CCc2cc(NC(=O)Nc3cccnc3)ccc21`, the Potency result was “inactive”.
On the same count and under the same terms, the value for `O=C(c1ccc2c(c1)OCCO2)N1CCCCC1` was “inactive”; that for `O=C1C(SCCO)=C(SCCO)C(=O)c2ccccc21` was 9.08 µM (active).
The same measure, in the same setting: the value for `CN[C@H](CC(=O)O)C(=O)O` was “inactive”.
The same measure, in the same setting: the value for `O=C(O)CCC/C=C\C[C@@H]1[C@@H](/C=C/[C@H](O)C2Cc3ccccc3C2)[C@@H](F)C[C@@H]1O` was “inactive”; that for `CN(C)CCCC1(c2ccc(F)cc2)OCc2cc(C#N)ccc21` (stereo not given) was “inactive”.
As for `COc1ccc(NC(=O)/C=C/c2ccc(Cl)cc2)cc1`, the Potency entry was “inactive”.
On the same count and under the same terms, next, `C[C@](Cc1ccc(O)c(O)c1)(NN)C(=O)O`: “inactive”; `O=C(c1cc(O)c(O)c([N+](=O)[O-])c1)c1ccccc1F`: 25.6 µM (active).
Still for that read-out and setting: next, `NCCCCN=C(N)N`: “inactive”; `COc1cc(CNC(=O)CCCCCCC(C)C)ccc1O`: “inactive”; `COc1cc(C(O)C(=O)O)ccc1O` (stereo not given): “inactive”.
Regarding `C[C@H]1CC2C3CCC4=CC(=O)C=C[C@]4(C)[C@@]3(Cl)[C@@H](O)C[C@]2(C)[C@@]1(O)C(=O)CO` (stereo not given in full), the Potency result was “inactive”.
On the same count and under the same terms, next, `O=C1NC(=O)/C(=C/c2ccc(-c3ccc(F)cc3O)o2)S1`: “inactive”.
Consider `O=C(O)c1cc2cc(F)ccc2[nH]1`, for which the Potency entry is “inactive”.
For `COCCOc1cc2nc[nH]c(=O)c2cc1OCCOC`, the Potency result is “inactive”.

The values are drawn from PubChem BioAssay (Tox21).
